SMILES strings stand for the structures. Inconclusive results are not listed. Unmarked numbers belong to inactive results. Activity calls are given as the source filed them. Calls follow the shape of the full dose curve.
% is scaled to controls: 0 for no effect and ±100 for the full control effect; potency is read from the fitted curve at half-maximal effect.

The assay is described as follows: qHTS assay for small molecule agonists of the p53 signaling pathway - cell viability (AID 651633). Also: nearly all actives have a fitted effect of over 30% in size.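 As to activity change, negative = cytotoxicity: p53RE-bla HCT reporter cells with a stable beta-lactamase p53 reporter.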 To be noted: p53RE-bla HCT-116 viability, ATP luminescence, 16 h; series mostly up to 83.3 µM; activity change, negative = cytotoxicity: at the top concentration. From the text: National Center for Advancing Translational Sciences [NCATS]
NIH Chemical Genomics Center [NCGC]
U.S. Environmental Protection Agency [EPA]
National Institutes of Environmental Health Sciences [NIEHS]
National Toxicology Program [NTP]
U.S. Food and Drug Administration [FDA]
p53, a tumor suppressor protein, is activated following cellular insult, including DNA damage and other cellular stresses. The activation of p53 regulates cell fate by inducing DNA repair, cell cycle arrest, apoptosis, or cellular senescence. The activation of p53, therefore, is a good indicator of DNA damage and other cellular stresses. […] The activation of the reporter gene under culture conditions can be detected by fluorescence intensity. This cell line was used to screen the Tox21 compound library in a 1536-well plate format and to identify agonists that activate the p53 signaling pathway.
Tox21 Assay Protocol Summary:
The p53RE-bla cells were dispensed at 4,000 cells/5 ul/well in 1536-well black wall/clear bottom plates using a Multidrop dispenser. After the assay plates were incubated at a 37 C/5% CO2 incubator for 5 hours, 23 nL of compounds dissolved in DMSO, positive controls or DMSO only was transferred to the assay plate by a pin tool. The plates were incubated at 37 C for 16 hours. After 1 uL of LiveBLAzerTM B/G FRET substrate was added using a Flying Reagent Dispenser, the plates were incubated at room temperature for 2 hours, and fluorescence intensity was measured by an Envision plate reader.
For cell viability readout that measures cytotoxicity, 4 ul/well of CellTiter-Glo reagent was added into the assay plates using a Flying Reagent Dispenser. After 30 min incubation at room temperature, the luminescence intensity in the plates was measured using a ViewLux plate reader.
On to `C[C@]12C[C@H]3S[C@H]3C[C@@H]1CC[C@@H]1[C@@H]2CC[C@]2(C)[C@@H](O)CC[C@@H]12`, for which the “activity change, negative = cytotoxicity” value was -23.2% [at 39.1 µM]. Take `Cc1nnc2n1-c1sc(CCc3ccc(CC(C)C)cc3)cc1C(c1ccccc1Cl)=NC2C` (stereo not given): the Potency was 23.7 µM (active). For the compound `O=P(O)(O)C(Cl)(Cl)P(=O)(O)O`, the “activity change, negative = cytotoxicity” value was 4.47%. On to `c1cc2c(c(NC3=NCCN3)c1)CCCC2`, for which the “activity change, negative = cytotoxicity” value is -17.5%. Still for that read-out and setting: for `CNC(C)Cc1ccccc1` (stereo not given) the value was 10.6%. The same measure, in the same setting: the value for `COc1cc([C@@H]2c3cc4c(cc3[C@@H](O)[C@H]3COC(=O)[C@H]23)OCO4)cc(OC)c1O` was 15.9%. Same read-out and setting: for `COc1ccc(OC)c([C@@H](O)[C@H](C)N)c1` the value was 21.1%; for `OC(c1ccccc1)(c1ccccc1)C1CN2CCC1CC2` (stereo not given), -11%; for `CCOC(=O)C1(c2ccccc2)CCCN(C)CC1` (stereo not given), 10.3%.

`O=c1[nH]cc(N(CCCl)CCCl)c(=O)[nH]1`: the “activity change, negative = cytotoxicity” value is 20.1%. Still for that read-out and setting: for `O=C(O)CCCO` the value was 17.6% [at 95.3 µM]; for `Clc1ccc2c(c1)C(c1ccccc1)=NCc1nncn1-2`, 8.03%; for `CNC(C)CC1CCCCC1` (stereo not given), -7.49%. Still for that read-out and setting: the value for `CC(=O)OO` was -11.8%. On the same count and under the same terms, the value for `CC(C)C[C@H]1C(=O)N2CCC[C@H]2[C@]2(O)O[C@](NC(=O)[C@@H]3C[C@@H]4c5cccc6[nH]cc(c56)C[C@H]4N(C)C3)(C(C)C)C(=O)N12` was 10.1%.

Turning to `COc1ccc2c3c1O[C@H]1[C@@H](O)C=C[C@H]4[C@@H](C2)NCC[C@@]341`, the Potency entry was “inactive”. As for `CCCN1CCC[C@H](c2cccc(O)c2)C1`, the “activity change, negative = cytotoxicity” value is 22.8%.

As for `CCOC(=O)C(O)(c1ccc(Cl)cc1)c1ccc(Cl)cc1`, the Potency was 15.5 µM (active).

Turning to `CC[N+](C)(CC)CCOC(=O)C(O)(c1ccccc1)c1ccccc1`, the “activity change, negative = cytotoxicity” value was 12.2%. Still for that read-out and setting: the value for `c1ccccc1` was -4.14%. Turning to `C[C@]12CC[C@H](O)C[C@H]1CC[C@@H]1[C@@H]2CC[C@]2(C)[C@@H](c3ccc(=O)oc3)C[C@H]3O[C@]132`, the Potency is 0.75 µM (active). For `C[C@]12CC[C@H]3[C@@H](CCC4=CC(=O)CC[C@@]43C)[C@@H]1CC[C@H]2O`, the “activity change, negative = cytotoxicity” value is -10.8%.

In the case of `O=C1C=C2C=C[C@@H]3C[C@@]2(O1)[C@H]1CCCCN31`, the “activity change, negative = cytotoxicity” value is -13.6%. Take `CN1[C@H]2CC[C@@H]1[C@@H](C(=O)O)[C@@H](OC(=O)c1ccccc1)C2`: the Potency result was “inactive”. Consider `C[C@]12CC[C@H]3[C@@H](CCC4=C(Cl)C(=O)CC[C@@]43C)[C@@H]1CC[C@@H]2O`, for which the “activity change, negative = cytotoxicity” value was -13.8%. Still for that read-out and setting: for `CC1COC(Cn2cncn2)(c2ccc(Oc3ccc(Cl)cc3)cc2Cl)O1` (stereo not given) the value was -28.7%; for `O=C1CN=C(c2ccccc2)c2cc(Cl)ccc2N1`, 10.8%; for `O=C(OCCN1CCCCC1)C(O)(c1ccccc1)c1ccccc1`, -7.33%.

As to `CCC1(C)CC(=O)NC(=O)C1`, the “activity change, negative = cytotoxicity” value is 17.5% [at 39.1 µM]. On the same count and under the same terms, the value for `O=C1CCCCC1CN1CCCCC1` (stereo not given) was 9.97%; that for `Cc1cc(C(C)(C)c2ccc(O)c(C)c2)ccc1O` was -26.3%. As for `C[N+]1([O-])[C@@H]2CC(OC(=O)[C@H](CO)c3ccccc3)C[C@H]1[C@@H]1O[C@@H]12` (stereo not given in full), the Potency result was “inactive”.

As for `C[C@@H]1[C@@H]2Cc3ccc(O)cc3[C@@]1(C)CCN2CCc1ccccc1`, the “activity change, negative = cytotoxicity” value is -6.49%. For the compound `CN[C@H]1C[C@@H](N)[C@H](O)[C@@H](O[C@@H]2O[C@H](CO)[C@H](O)[C@@H]3OC4(O[C@H]23)O[C@H](C(N)CO)[C@H](O)[C@H](O)[C@H]4O)[C@@H]1O` (stereo not given in full), the Potency entry is “inactive”.

For the compound `CC(N)Cc1ccc(O)cc1` (stereo not given), the “activity change, negative = cytotoxicity” value was 14.3%.

For `COc1cc(OC)c(OC)cc1C=O`, the “activity change, negative = cytotoxicity” value is 30.7%. Same read-out and setting: the value for `CC(C)NC(C)Cc1ccc(I)cc1` (stereo not given) was 15.8%; that for `NC1=NC(=O)N2CC12` (stereo not given) was 12%. As for `Oc1cccc[c]1[Hg][Cl]`, the Potency is 7.5 µM (active). In the case of `COC(=O)[C@@H]1[C@H]2CC[C@@H](C[C@H]1OC(=O)c1ccccc1)N2C`, the “activity change, negative = cytotoxicity” value was 15.1%.

The values are drawn from PubChem BioAssay (Tox21).
